Assay outcomes: PubChem, several laboratories
Platelet DG rel = platelet dense granule release activity. 0.22% of 300,000 active. human platelet-rich plasma, SFLLRN dense granule ATP release, luminescence. inhibition, %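 (compounds screened at 7.5 µM in platelet-rich plasma)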;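 active means mean replicate score, as percent of positive control, at or above 50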
PHOSPHO1 block = PHOSPHO1 (human) inhibition | Q8TCT1 | recombinant PHOSPHO1, absorbance phosphatase assay | inhibition, % at 13.3 µM | 1.1% of 290,000 active; in the data active means inhibition above about 60%
Target sequence (Q8TCT1 whole entry, looked up): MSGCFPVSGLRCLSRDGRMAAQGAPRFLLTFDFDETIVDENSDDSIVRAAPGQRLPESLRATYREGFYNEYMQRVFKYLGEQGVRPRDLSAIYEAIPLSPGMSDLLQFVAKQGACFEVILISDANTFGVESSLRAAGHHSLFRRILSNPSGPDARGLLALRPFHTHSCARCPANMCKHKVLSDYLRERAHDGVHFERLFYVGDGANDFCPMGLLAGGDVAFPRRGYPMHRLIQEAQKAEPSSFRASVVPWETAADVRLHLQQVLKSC
TPT1 inhibitor = C. albicans TPT1 enzyme inhibition | 0.81% of 300,000 active | inhibition, % at 5 µM | recombinant caTPT1, FP RNA substrate dephosphorylation;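 active means inhibition above the mean of all tested compounds plus 3 SD, set per screening campaign, cut at about 24% in these data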;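 further: plate controls were DMSO alone for no effect and ferristatin control at 100 nM for full effect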
SKKanGAS inh = SKKanGAS growth inhibition; S. pyogenes SKKanGAS, kanamycin growth, BacTiter-Glo, 6 h; inhibition, % at 7.5 µM; 1.3% of 300,000 active; AID 1662;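 active means mean replicate score, as percent of positive control median, at least 50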;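 further: strain carries kanamycin resistance gene driven by streptokinase promoter and grows in 40 µg/ml kanamycin; loss of luminescence reflects streptokinase promoter inhibition or plain growth inhibition; 0% = median of DMSO wells and 100% = positive control at its reference dose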
Rtt109 Vps75 = inhibitors of Candida albicans Rtt109/Vps75 histone acetyltransferase. Q5AAJ8. purified Rtt109/Vps75, ThioGlo CoA-SH fluorescence, 4 h. inhibition, % at 34.9 µM. 0.16% of 330,000 active;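 active means inhibition of at least 50% in every replicate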
Target sequence (Q5AAJ8 whole entry, looked up): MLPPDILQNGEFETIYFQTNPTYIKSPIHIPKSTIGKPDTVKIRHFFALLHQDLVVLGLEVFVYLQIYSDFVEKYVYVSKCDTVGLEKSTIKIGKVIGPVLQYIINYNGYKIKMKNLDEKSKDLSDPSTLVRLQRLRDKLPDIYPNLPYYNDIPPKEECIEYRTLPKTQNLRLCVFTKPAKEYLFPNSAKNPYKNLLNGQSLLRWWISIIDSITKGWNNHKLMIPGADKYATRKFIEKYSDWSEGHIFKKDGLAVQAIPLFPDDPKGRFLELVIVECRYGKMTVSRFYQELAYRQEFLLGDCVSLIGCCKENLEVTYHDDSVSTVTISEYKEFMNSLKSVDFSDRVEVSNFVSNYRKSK
WT yeast gro inh = growth inhibition of WT yeast, mitochondrial fusion screen | 2.1% of 190,000 active | mitochondrial fusion phenotypic screen, WT strain | inhibition, % at 10 µM; in the data active means inhibition above about 58%; tested in S. cerevisiae
Numbers without * were called inactive; ? = inconclusive; . = no result shown. Hits are enriched below; roughly 3.9% of the tested compounds scored in any of these assays.

SMILES | Platelet DG rel | PHOSPHO1 block | TPT1 inhibitor | SKKanGAS inh | Rtt109 Vps75 | WT yeast gro inh
COc1ccccc1CNS(=O)(=O)c1ccc(-n2cnnn2)c(OC)c1 | 2 | 9 | 2 | 5 | 1 | .
Cc1ccc(NC(=O)c2cc(NC(=O)c3ccco3)ccc2N2CCOCC2)cc1 | -1 | 5 | -6 | 2 | -4 | 8
CC(C)c1nc(N2CCOCC2)c(C#N)c2c1CCCC2 | 6 | 25 | -4 | 9 | -8 | 74*
O=[N+]([O-])c1ccc(N2N=C(c3ccccc3)CC2c2ccccc2O)cc1 (centres undefined) | 6 | 27 | . | 98* | -6 | .
CC(C)(C)OC(=O)NCCc1nnc(SCc2ccc(Cl)cc2Cl)o1 | 5 | 37 | -1 | 4 | -39 | 0
CCCC[n+]1ccn(-c2nc3ccccc3nc2[N-]S(=O)(=O)c2ccc(Br)cc2)c1 | -5 | -1 | 0 | 5 | -1 | .
CCOC(=O)c1c(NC(=O)OC)sc2c1CCC2 | -2 | 2 | 0 | -2 | -1 | 22
O=C(CN(Cc1ccccc1)S(=O)(=O)c1cccc(C(F)(F)F)c1)NC1CCCCC1 | -9 | -2 | -1 | 0 | -4 | -7
NC(=O)c1ccc(N2CCCCC2)c(N2C(=O)C3CC=CCC3C2=O)c1 (centres undefined) | -1 | 37 | 0 | 3 | 9 | 84*
O=C1CN(/N=C/c2ccc([N+](=O)[O-])o2)C(=O)N1 | -3 | 4 | -2 | 84* | . | 3
CCCOc1ccc(C(=O)NNC(=S)NC(=O)c2ccco2)cc1 | 7 | -65 | 1 | 104* | 4 | .
CCC(C)n1c(=O)c(C(=O)Nc2ccccc2S(N)(=O)=O)c(O)c2ccccc21 (centres undefined) | 3 | 9 | -3 | 42 | 0 | 65*
O=C(COc1ccc(S(=O)(=O)NCc2ccccc2)cc1)NCc1cccnc1 | 1 | 18 | . | -6 | -1 | .
O=C(N/N=C/c1cc([N+](=O)[O-])ccc1O)c1ccc2c(c1)OCCO2 | -24 | -7 | 3 | 70* | -8 | 13
Cc1cc(N2CCN(c3ccccc3Cl)CC2)n2cc(-c3ccccc3)nc2n1 | -4 | 1 | -1 | ? | -3 | 74*
CC(C)Oc1ccc(C(=O)Nc2ccc(Cl)c(S(=O)(=O)Nc3ccc(Cl)cc3)c2)cc1 | 0 | -18 | 1 | 110* | -2 | 21
CCOC(=O)CC1C(=O)NCCN1c1nc2ccc(C)cn2c(=O)c1/C=C1\SC(=S)N(CC(C)C)C1=O (centres undefined) | 4 | 28 | 122* | 13 | 5 | .
Cn1c(N)c(C(=O)Nc2ccc3ccccc3c2)sc1=S | -2 | 96* | 14 | -2 | -2 | -3
CCC1(C)Cc2c(sc3nc(SCC(=O)c4ccccc4)[nH]c(=O)c23)CO1 (centres undefined) | 2 | 8 | 1 | 11 | -4 | .
CC1=NN(C(N)=S)C(=O)C1N=Nc1cccc(Cl)c1 (centres undefined) | -1 | 31 | -4 | 3 | 2 | .
Cn1c2ccccc2c(=O)c2c(=O)n(C3CCCCC3)c(-c3cccs3)nc21 | 7 | -43 | -1 | 60* | -10 | 35
COc1ccc(N=Cc2c(O)[nH]c3ccccc23)cc1 | 18 | 49 | 2 | -5 | -1 | 28
COc1ccc(CN(CC(O)COCc2ccccc2)S(=O)(=O)c2ccccc2Br)cc1OC (centres undefined) | . | . | . | . | 2 | .
O=C(NN1C(=O)/C(=C/c2cc([N+](=O)[O-])ccc2O)SC1=S)c1ccccc1O | 5 | . | 53* | -13 | . | .
N#C/C(=C\c1cccc([N+](=O)[O-])c1)c1ccccn1 | 6 | -11 | -2 | 14 | 13 | -10
SMILES | Platelet DG rel | PHOSPHO1 block | TPT1 inhibitor | SKKanGAS inh | Rtt109 Vps75 | WT yeast gro inh
Fc1cccc(NC(=S)NNc2c3ccccc3nc3ccccc23)c1 | -3 | 20 | . | 42 | -3 | 76*
CC(/C=C1\SC(=S)N(NC(=O)c2cccc(O)c2)C1=O)=C\c1ccccc1 | 3 | 3 | 1 | 31 | 35 | 86*
COc1ccc(C(=O)NNC(=S)NC(=O)c2ccc(Br)o2)cc1OC | -1 | -68 | 4 | 66* | 0 | 20
N#Cc1c(NC(=S)NC(=O)Cc2cccs2)sc2c1CCCCC2 | 9 | 53 | -1 | 59* | -8 | 45
CC(C)[C@H](NS(=O)(=O)c1ccccc1F)C(=O)NC1CCCCC1 | . | . | . | . | 8 | .
Cc1ccc(C)c(N2CCN(C(=O)CCCn3ncn4c(cc5occc54)c3=O)CC2)c1 | -4 | 34 | 3 | 2 | 27 | .
Cc1nnc2ccc(-c3ccc(NS(=O)(=O)c4ccc(Cl)s4)cc3)nn12 | . | . | . | . | -2 | .
COc1ccc(N2CCN(S(=O)(=O)CCNC(=O)c3ccc(Br)o3)CC2)cc1 | -46 | 65* | -1 | 0 | -17 | .
CC(=O)Oc1ccc(-c2ccc(C(=O)OCC(=O)N(C)CC(=O)Nc3ccccc3Cl)cc2)cc1 | 3 | 51 | -4 | 13 | 20 | .
CCOC(=O)c1nn(-c2cccc(OC)c2)c2nc(Nc3ccccc3)cc(=O)n12 | -15 | -6 | 20 | 62* | -1 | 6
Cc1cccc2sc(NNC(=O)c3cc(=O)c4ccccc4o3)nc12 | 10 | -56 | 13 | 85* | 9 | 8
COc1ccc(NC(=O)CN(C)C(=O)C(Sc2ccccc2)c2ccccc2)cc1 (centres undefined) | . | . | . | . | 5 | .
CCCC[C@@H]1C[C@H]1[C@@H](NC(=O)c1cccs1)c1ccc(Cl)cc1 | 2 | 40 | 0 | 33 | . | 70*
CC1CCCCC12NC(=O)N(CC(=O)Nc1ccc(OC(F)F)cc1)C2=O (centres undefined) | . | . | . | . | 3 | .
CC1CCc2c(C(=O)Oc3cccc(-n4cnnn4)c3)csc2C1 (centres undefined) | 0 | -14 | 1 | 11 | . | 61*
CCc1ccc(C(=O)C(C)OC(=O)Cc2n[nH]c(=O)c3ccccc23)cc1 (centres undefined) | 1 | -15 | -2 | 0 | 3 | .
CC(=O)Oc1ccc(C2=NN(c3ccccc3)C(c3ccccc3)C2)cc1 (centres undefined) | 8 | 33 | 0 | 65* | 0 | .
COc1ccc(S(=O)(=O)Nc2ccc3c(c2)C(=O)N([C@H](C)CO)C[C@H](C)[C@@H](CN(C)C(=O)NC2CCCCC2)O3)cc1 | . | . | . | . | -5 | .
COc1cccc(NC(=O)CN(C2=NC3CS(=O)(=O)CC3S2)c2cccc(C)c2)c1 (centres undefined) | 6 | -4 | 2 | -6 | -1 | .
CC(=O)N(C)c1ccc(C=C2C=Cc3ccccc32)cc1 | . | . | . | . | 0 | .
CCCCNC(=S)N/N=C/c1cc(C)ccc1C | -7 | 0 | -1 | -14 | 22 | 66*
COc1ccc(/C=N\NC(=O)c2cc(O)c(O)c(O)c2)cc1COc1ccc(C(=O)OCC(C)C)cc1 | 4 | -7 | 2 | 90* | -2 | .
CCn1c(/C=C/N(C(C)=O)c2ccccc2)[n+](CC)c2ccc(Cl)cc21 | -3 | -13 | -3 | 4 | 0 | 1
CCOC(=O)CC(NC(=O)CCS(=O)(=O)c1ccc2c(c1)n(C)c(=O)c(=O)n2C)c1ccc(C)cc1 (centres undefined) | -3 | 38 | 1 | 59* | -20 | .
O=C(OCC(=O)N(CCc1ccccc1)Cc1ccccc1)c1ccccc1NCCO | 15 | 19 | 1 | 1 | -2 | .
O=C(Cn1cnc([N+](=O)[O-])n1)NC1CC1 | 1 | 68* | -1 | -8 | -3 | 5
